From PubChem BioAssay (Tox21)
Inconclusive results are not listed. A call without a number means that no potency is given here. A number with no mark means an inactive call. Activity calls are given as the source filed them. Calls come from the whole dose curve; as a rule, active = well fitted cell-killing curve with a large enough effect in the repeat runs; inconclusive = weak or mixed curves, or effect the other way; inactive = flat fitted curve, though single readings scatter.

Assays:
[1] = cAMP Responsive Elements (CRE) small molecule antagonists, cell-based qHTS assay: qHTS cell viability counter screen (AID 2060913); note: nearly all actives have a fitted effect of over 40% in size
Method in brief: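 Viability of NKH477-stimulated (0.25 uM final) CRE-bla HEK293T cells is measured by CellTiter-Glo luminescence following 3 hrs compound exposure at 37 C.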

[2] = cAMP Responsive Elements (CRE) small molecule agonists, cell-based qHTS assay: qHTS cell viability counter screen (AID 2060914); note: nearly all actives have a fitted effect of over 50% in size
Method in brief: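 Cytotoxicity was measured as ATP luminescence (CellTiter-Glo, 30 min at room temperature) in the same wells as the CRE-bla FRET read-out. HEK293T CRE-bla cells had 3 h compound exposure at 37C/5% CO2.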

CCOC(=O)CC(=O)C(=O)OCC
Potency [1]: inactive | Potency [2]: inactive

Cc1ccc(Br)cc1
Potency [1]: inactive | Potency [2]: inactive

CC(=O)SC[C@@H](Cc1ccccc1)C(=O)NCC(=O)OCc1ccccc1
Potency [1]: inactive | Potency [2]: inactive

CC(C)c1ccc(C(C)C)cc1
Potency [1]: inactive | Potency [2]: inactive

CN1CCCN=C1COC(=O)C(O)(c1ccccc1)C1CCCCC1 (configuration not stated)
Potency [1]: inactive | Potency [2]: inactive

CC(=O)SC[C@@H](C)C(=O)N1CCC[C@H]1C(=O)N[C@@H](Cc1ccccc1)C(=O)O
Potency [1]: inactive | Potency [2]: inactive

Cc1ccccc1S(N)(=O)=O
Potency [1]: inactive | Potency [2]: inactive

CC(C)OC=O
Potency [1]: inactive | Potency [2]: inactive

CC[C@H](C)C(=O)O[C@H]1C[C@@H](C)C=C2C=C[C@H](C)[C@H](CC[C@@H]3C[C@@H](O)CC(=O)O3)[C@H]21
Potency [1]: inactive | Potency [2]: inactive

FC(F)(F)c1ccccc1
Potency [1]: inactive | Potency [2]: inactive

Cc1c[nH]c2ccccc12
Potency [1]: inactive | Potency [2]: inactive

CCn1ccnc1CC1COc2ccccc2O1 (configuration not stated)
Potency [1]: inactive | Potency [2]: inactive

O=C1CCC(=O)N1
Potency [1]: inactive | Potency [2]: inactive

Clc1cc(Cl)c(Cl)nc1Cl
Potency [1]: inactive | Potency [2]: inactive

CC(=O)c1c(C)cc(C(C)(C)C)cc1C
Potency [1]: inactive | Potency [2]: inactive

Cc1cnc(NC(=O)C2=C(O)c3ccccc3S(=O)(=O)N2C)s1
Potency [1]: inactive | Potency [2]: inactive

CCCCOC(=O)/C=C\C(=O)OCCCC
Potency [1]: inactive | Potency [2]: inactive

CCCCCC/C(C=O)=C\c1ccccc1
Potency [1]: inactive | Potency [2]: inactive

COCCCN1CCC(NC(=O)c2cc(Cl)c(N)c3c2OCC3)CC1
Potency [1]: inactive | Potency [2]: inactive

CN1C(C)(C)CCCC1(C)C
Potency [1]: inactive | Potency [2]: inactive

CCCCN(CCN(CCCC)C(=O)N1CCOCC1)C(=O)N1CCOCC1
Potency [1]: inactive | Potency [2]: inactive

NS(=O)(=O)c1ccccc1OC(F)(F)F
Potency [1]: inactive | Potency [2]: inactive

FC(F)(F)c1ccccc1Cl
Potency [1]: inactive | Potency [2]: inactive

CCN(Cc1ccncc1)C(=O)C(CO)c1ccccc1 (configuration not stated)
Potency [1]: inactive | Potency [2]: inactive

CCC(C)C=O (configuration not stated)
Potency [1]: inactive | Potency [2]: inactive

CC(=O)C(C)C
Potency [1]: inactive | Potency [2]: inactive

Cc1ccc([N+](=O)[O-])cc1N
Potency [1]: inactive | Potency [2]: inactive

CCC(=O)OC/C=C(\C)CCC=C(C)C
Potency [1]: inactive | Potency [2]: inactive

C=C1C2CCC(C2)C1(C)C (configuration not stated)
Potency [1]: inactive | Potency [2]: inactive

Cc1cc(C)c(N=Nc2c(O)c(S(=O)(=O)O)cc3cc(S(=O)(=O)O)ccc23)cc1C
viability change, negative = cytotoxic [1]: 13% [at 8.39 µM] | activity change, negative = cytotoxicity [2]: 4.39% [at 8.39 µM]

Nc1ccc(N)c(Cl)c1
Potency [1]: inactive | Potency [2]: inactive

CCOc1ccccc1C(N)=O
Potency [1]: inactive | Potency [2]: inactive

CCOC(=O)C(C)(C)Oc1ccc(Cl)cc1
Potency [1]: inactive | Potency [2]: inactive

CC(C)c1ccc(C#N)cc1
Potency [1]: inactive | Potency [2]: inactive

O=C(CCCl)NCCc1ccccc1
Potency [1]: inactive | Potency [2]: inactive

C#CC(C)(O)CC(C)C (configuration not stated)
Potency [1]: inactive | Potency [2]: inactive

CCCCCCCOC(=O)c1ccc(O)cc1
Potency [1]: inactive | Potency [2]: inactive

CC(=O)c1ccc2c(c1)N(CCCN(C)C)c1ccccc1S2
Potency [1]: inactive | Potency [2]: inactive

O=C(CCBr)N1CCN(C(=O)CCBr)CC1
Potency [1]: inactive | Potency [2]: inactive

CCCc1cc(=O)[nH]c(=S)[nH]1
Potency [1]: inactive | Potency [2]: inactive

C[N+]1(C)CCC(=C(c2ccccc2)c2ccccc2)CC1
Potency [1]: inactive | Potency [2]: inactive

CC(C)(Cc1c[nH]c2ccccc12)NCC(O)COc1ccccc1C#N (configuration not stated)
Potency [1]: inactive | Potency [2]: inactive

NC(=O)CC[C@@H]1NC(=O)[C@H](Cc2ccccc2)NC(=O)[C@H](Cc2ccc(O)cc2)NC(=O)CCSSC[C@@H](C(=O)N2CCC[C@H]2C(=O)N[C@@H](CCCN=C(N)N)C(=O)NCC(N)=O)NC(=O)[C@H](CC(N)=O)NC1=O
Potency [1]: inactive | Potency [2]: inactive

CCCC(C)C(=O)OCC (configuration not stated)
Potency [1]: inactive | Potency [2]: inactive

CCCc1ccc(O)c(OC)c1
Potency [1]: inactive | Potency [2]: inactive

CC(C)(C)C1CCCCC1=O (configuration not stated)
Potency [1]: inactive | Potency [2]: inactive

CC[N+](CC)(CC)Cc1ccccc1
Potency [1]: inactive | Potency [2]: inactive

CCCCC(=O)O[C@]1(C(=O)CO)[C@@H](C)C[C@H]2[C@@H]3CCC4=CC(=O)C=C[C@]4(C)[C@@]3(F)[C@@H](O)C[C@@]21C
Potency [1]: inactive | Potency [2]: inactive

Cc1ccccn1
Potency [1]: inactive | Potency [2]: inactive

CC(=O)CC(N)=O
Potency [1]: inactive | Potency [2]: inactive

O=c1oc(=O)c2cc3c(=O)oc(=O)c3cc12
Potency [1]: inactive | Potency [2]: inactive

C[C@@H](CN1CC(=O)NC(=O)C1)N1CC(=O)NC(=O)C1
Potency [1]: inactive | Potency [2]: inactive

O=C(O)CNC(=O)c1ccc(CO)o1
Potency [1]: inactive | Potency [2]: inactive

COc1cc(S(N)(=O)=O)cc(C(=O)O)c1OC
Potency [1]: inactive | Potency [2]: inactive

O=C(NCC(O)CO)c1c(I)c(C(=O)NCC(O)CO)c(I)c(N(CCO)C(=O)CO)c1I (configuration not stated)
Potency [1]: inactive | Potency [2]: inactive

O=C1OC[C@H](Cc2cccc(O)c2)[C@H]1Cc1cccc(O)c1
Potency [1]: inactive | Potency [2]: inactive

C#CCN(C)Cc1ccccc1
Potency [1]: inactive | Potency [2]: inactive

O=C(O)c1cc(=O)c2c(OCC(O)COc3cccc4oc(C(=O)O)cc(=O)c34)cccc2o1
Potency [1]: inactive | Potency [2]: inactive

CNC[C@H](O)[C@@H](O)[C@H](O)[C@H](O)CO
Potency [1]: inactive | Potency [2]: inactive

CN1CCCCC1CCN1c2ccccc2Sc2ccc(S(C)=O)cc21 (configuration not stated)
Potency [1]: inactive | Potency [2]: inactive

C[C@]12CC[C@@H]3c4ccc(O)cc4C[C@@H](CCCCCCCCCS(=O)CCCC(F)(F)C(F)(F)F)[C@H]3[C@@H]1CC[C@@H]2O (some centres not stated)
Potency [1]: inactive | Potency [2]: inactive

CC(C)(Oc1ccc(Cl)cc1)C(=O)O
Potency [1]: inactive | Potency [2]: inactive

CC1=C(CC(=O)O)c2cc(F)ccc2/C1=C\c1ccc(S(C)(=O)=O)cc1
Potency [1]: inactive | Potency [2]: inactive

O=S(=O)(O)c1ccc(N=Nc2c(O)ccc3cc(S(=O)(=O)O)ccc23)cc1
Potency [1]: inactive | Potency [2]: inactive

COc1cc2c(N3CCN(C(=O)Nc4ccc(OC(C)C)cc4)CC3)ncnc2cc1OCCCN1CCCCC1
Potency [1]: inactive | Potency [2]: inactive

COc1cccc(O)c1O
Potency [1]: inactive | Potency [2]: inactive
